The results in this text go back to PubChem BioAssay AID1159577 (Broad Institute, 2015).

About 240 (18%) of roughly 1,300 compounds were called active. About 8% were inconclusive and are not listed. How the calls were made is not given here. Not all results are given here. Results with a measured potency or affinity are listed apart.

The assay is described as follows: toxicity to human hepatoma HepG2 cells – cell-based, cherry-picked samples, cytotoxicity control, dose response (AID 1159577).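 Further: 0% = neutral control wells and -100% = positive control wells.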 As to conditions: HepG2 cytotoxicity counterscreen, plate reader; series mostly up to 19.5 µM; activity change, negative = cytotoxicity: at the top concentration. In general terms: Counterscreens check selectivity or assay interference.
For `C[C@H]1CN([C@@H](C)CO)C(=O)Cc2cc(NC(=O)CCC(F)(F)F)ccc2O[C@H]1CN(C)S(C)(=O)=O`, the “activity change, negative = cytotoxicity” value is -7.8% [at 21 µM] (inactive).
On to `COc1ccccc1C#Cc1ccc2c(c1)[C@H]1[C@H](CCN1C(=O)CN1CCOCC1)[C@@H](CO)N2`, for which the “activity change, negative = cytotoxicity” value is -5.84% (inactive).
For `CO[C@@H]1CN(C)C(=O)c2ccc(NC(=O)Nc3ccccc3F)cc2OC[C@@H](C)N(CC2CC2)C[C@H]1C`, the “activity change, negative = cytotoxicity” value is 12.8% (inactive).
For the compound `C[C@H](CO)N1C[C@H](C)[C@H](CN(C)C(=O)Cc2ccncc2)Oc2cc(C#CC3CCCC3)ccc2S1(=O)=O`, the “activity change, negative = cytotoxicity” value was -14.7% (inactive).
For the compound `COc1ccc(CN2C[C@@H](C)[C@@H](OC)CN(C)C(=O)c3cc(NC(=O)c4nc5ccccc5s4)ccc3OC[C@H]2C)cc1`, the “activity change, negative = cytotoxicity” value is -3.74% [at 21 µM] (inactive).
`CCCN(C)C[C@@H]1Oc2cc(C#Cc3ccncc3)ccc2S(=O)(=O)N([C@H](C)CO)C[C@@H]1C`: the “activity change, negative = cytotoxicity” value was 12.5% (inactive).
For `COc1ccc(NC(=O)N(C)C[C@@H]2Oc3cc(-c4ccc(C)cc4)ccc3S(=O)(=O)N([C@H](C)CO)C[C@H]2C)cc1`, the “activity change, negative = cytotoxicity” value was -8.05% (inactive).
Next, `CCS(=O)(=O)N1CCCCN2[C@H](CO)[C@H](c3ccc(C#Cc4ccccc4OC)cc3)[C@@H]2C1`: -13.8% (inactive); `CCC(=O)Nc1ccc2c(c1)OC[C@@H](C)N(Cc1cccc(F)c1)C[C@@H](C)[C@H](OC)CN(C)C2=O`: -5.61% (inactive).
Next, `CCCNC(=O)Nc1ccc2c(c1)OC[C@@H](C)N(Cc1ccccc1)C[C@@H](C)[C@H](OC)CN(C)C2=O`: -18.6% (inactive); `COCC(=O)N1[C@H](C#N)[C@@H](c2ccccc2C2=CCCC2)[C@@H]1CO`: -6.44% (inactive); `COc1ccc2c3c(n(C)c2c1)[C@H](CO)N(C(=O)Nc1ccc(F)cc1)CC31CN(C(=O)c2ccc3c(c2)OCO3)C1`: -9.75% (inactive).
Consider `C[C@H]1CN([C@@H](C)CO)C(=O)c2ccccc2-c2ccccc2CO[C@H]1CN(C)Cc1cccc(C(F)(F)F)c1`, for which the “activity change, negative = cytotoxicity” value is -13.8% (inactive).
Next, `C[C@H]1CN([C@@H](C)CO)C(=O)c2ccccc2-c2ccccc2CO[C@H]1CN(C)Cc1ccc(Oc2ccccc2)cc1`: -19.8% [at 21 µM] (inactive); `C[C@H]1CN([C@@H](C)CO)C(=O)c2ccccc2-c2ccccc2CO[C@H]1CN(C)Cc1ccc(-c2ccccc2)cc1`: -6.19% (inactive); `C[C@@H]1CN([C@H](C)CO)C(=O)c2ccccc2-c2ccccc2CO[C@H]1CN(C)C(=O)Nc1cccc(C(F)(F)F)c1`: -2.23% [at 21 µM] (inactive).
In the case of `C[C@@H]1CN([C@H](C)CO)C(=O)c2ccccc2-c2ccccc2CO[C@@H]1CN(C)Cc1ccc(C(F)(F)F)cc1` it was -2.81% (inactive).
Next, `C[C@@H]1CN([C@@H](C)CO)C(=O)c2ccccc2-c2ccccc2CO[C@H]1CN(C)C(=O)Nc1cccc(C(F)(F)F)c1`: -8.02% [at 21 µM] (inactive); `C[C@H](CO)N1C[C@H](C)[C@H](CN(C)C(=O)Nc2ccc(N3CCCCC3)cc2)OCc2cnnn2CCCC1=O`: 7.84% (inactive).
On to `CCCC(=O)N1CC2(C1)CN(Cc1ccccc1F)[C@H](CO)c1c2c2ccc(OC)cc2n1C`, for which the “activity change, negative = cytotoxicity” value was -26.6% (inactive).
Consider `COc1ccc2c3c([nH]c2c1)[C@@H](CO)N(Cc1cccc(Cl)c1)CC31CCN(C(C)=O)CC1`, for which the “activity change, negative = cytotoxicity” value was 2.58% (inactive).
As to `CN(C)c1ccc2c(c1)[C@@H]1C[C@H](CC(=O)N3CCc4ccccc4C3)O[C@@H](CO)[C@@H]1O2`, the “activity change, negative = cytotoxicity” value was 14.7% (inactive).
Next, `CO[C@@H]1CN(C)C(=O)c2ccc(NC(=O)NC3CCCCC3)cc2OC[C@@H](C)N(CCc2ccccc2)C[C@H]1C`: 6.34% [at 21 µM] (inactive); `O=C(Nc1ccc(F)cc1)N1C[C@H]2[C@@H](c3ccccc31)[C@@H](CO)N2Cc1cocn1`: -1.49% (inactive); `COc1ccc(NC(=O)N2CC3(C2)CN(C(=O)C2CCC2)[C@H](CO)c2c3c3ccc(OC)cc3n2C)cc1`: 17.1% (inactive).
In the case of `C/C=C/c1ccccc1[C@H]1[C@@H](C#N)N(C(=O)NC2CCCC2)[C@H]1CO` it was -37.1% (inactive); in that of `COc1ccc(-c2ccc3c(c2)[C@H]2[C@H](CCN2C(=O)NC2CCCC2)[C@H](CO)N3C)cc1`, -7.82% [at 21 µM] (inactive); in that of `COc1ccc(-c2ccc3c(c2)[C@H]2[C@H](CCN2C(=O)C2CCCC2)[C@H](CO)N3C)cc1`, -6.49% (inactive).
In the case of `O=C(c1ccc(F)cc1)N1CC(=O)N2[C@H](C1)[C@@H](c1ccc(-c3cccnc3)cc1)[C@@H]2CO` it was 7.07% (inactive).
Take `CCCNC(=O)Nc1ccc2c(c1)C(=O)N(C)C[C@H](OC)[C@@H](C)CN(C(=O)C1CCOCC1)[C@H](C)CO2`: the “activity change, negative = cytotoxicity” value is -8.62% (inactive).
Consider `CO[C@@H]1CN(C)C(=O)c2ccc(NC(=O)Nc3ccccc3F)cc2OC[C@@H](C)N(Cc2ccccc2F)C[C@H]1C`, for which the “activity change, negative = cytotoxicity” value is -9.23% [at 21 µM] (inactive).
Next, `Cc1ccccc1S(=O)(=O)N1CC(=O)N2[C@H](CO)[C@H](c3ccc(C#CC4CC4)cc3)[C@@H]2C1`: 28.6% (inactive).
Next, `Cc1ccccc1S(=O)(=O)N1CC(=O)N2[C@H](CO)[C@H](c3ccc(C#CCC4CCCC4)cc3)[C@H]2C1`: 2.71% (inactive).
In the case of `O=C1CN(S(=O)(=O)c2ccccc2)C[C@@H]2[C@H](c3ccc(C#CCc4ccccc4)cc3)[C@@H](CO)N12` it was 2.88% (inactive).
Consider `O=C1CN(S(=O)(=O)c2ccccc2)C[C@H]2[C@H](c3ccc(C#CCc4ccccc4)cc3)[C@@H](CO)N12`, for which the “activity change, negative = cytotoxicity” value was -9.33% (inactive).
